# A selection: hits, their analogues and other compounds. The true share with any hit is near 19%.
# HT1080 IDH1KD tx: qHTS for induction of synthetic lethality in tumor cells producing 2HG: qHTS for the HT-1080-IDH1KD cell line; HT-1080 IDH1 knockdown viability, ATP luminescence, 48 h; Potency, µM (series often up to 46.1 µM), for inactives: top-dose activity, negative = toxicity, usual class: cytotoxic; 360,000 compounds, 2% hits; AID 686971, 2013;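 further: potency means the concentration at half of the fitted maximal effect; 0% = DMSO wells and -100% = cell-free medium wells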
#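 Using the IDH1-knockdown HT-1080 line run in the same batch and compound series as the NT line, viability after 48 h at 37 °C was determined by CellTiter-Glo luminescence and expressed as % activity.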
# TDP1 cell CPT: qHTS for Inhibitors of human tyrosyl-DNA phosphodiesterase 1 (TDP1): qHTS in cells in presence of CPT; 420,000 compounds, 12% hits; chicken DT40 Tdp1-/-;hTDP1 cells + 20 nM CPT, ATP luminescence, 48 h; Potency, µM (doses to about 46.2 µM), for inactives: at the top dose activity change, negative = growth inhibition, actives largely listed as inhibitors; AID 686979, 2013; further: potency means the concentration at half of the fitted maximal effect; nearly all actives have a fitted effect of over 55% in size
#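 Chicken DT40 Tdp1-/- cells complemented with human TDP1, 400 cells/well, exposed to compounds plus 20 nM camptothecin for at least 48 h at 37 C; viability read as ATP content by CellTiter-Glo luminescence.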
# HT1080NT lethal: qHTS for induction of synthetic lethality in tumor cells producing 2HG: qHTS for the HT-1080-NT fibrosarcoma cell line. HT-1080-NT fibrosarcoma viability, CellTiter-Glo ATP luminescence, 48 h. Potency, µM (series often up to 46.1 µM), inactives show at the top dose activity, negative = less viability, actives largely listed as cytotoxic. 360,000 compounds, 1.6% hits;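 further: NT is the 2HG producing partner of a matched IDH1 knockdown line; potency means the concentration at half of the fitted maximal effect; 0% = DMSO-treated cells and -100% = media-only wells without cells; nearly all actives have a fitted effect of over 55% in size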
#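 HT-1080-NT; 750 cells/well; 5% FBS RPMI; 48 h compound, 37 degrees C; CellTiter-Glo luminescence; curve fitting and curve-class assignment.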
# IL1B secr inh: qHTS for Inhibitors of Inflammasome Signaling: IL-1-beta AlphaLISA Primary Screen. activity change, % at 57.5 µM. 360,000 compounds, 4.7% hits. THP-1 LPS/ATP IL-1B secretion, AlphaLISA, 16 h; hits give low values; in the data active means activity change below about -50%; inconclusive means mostly about -30% to -49%
#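 Secreted IL-1B measured by AlphaLISA bead assay after 16 h compound exposure of THP-1 cells; compounds (final up to 57.5 uM) added 1 h before LPS (250 ng/mL) and ATP (1.25 mM) stimulation; lower signal means less secretion.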
# TDP1 cell noCPT: qHTS for Inhibitors of human tyrosyl-DNA phosphodiesterase 1 (TDP1): qHTS in cells in absence of CPT; DT40 Tdp1-/- hTDP1 cells, no CPT, ATP luminescence, 48 h; Potency, µM (highest dose often 46.2 µM), for the others: top-dose activity change, negative = growth inhibition, actives largely listed as inhibitors; 420,000 compounds, 15% hits; AID 686978, 2013; further: potency means the concentration at half of the fitted maximal effect; nearly all actives have a fitted effect of over 55% in size
#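 Compound effects on proliferation are scored in DT40 Tdp1-/-;hTDP1 cells in the absence of CPT. ATP levels (CellTiter-Glo luminescence) are recorded after a ≥48 hr, 37 °C incubation.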
# The depositor's hits bear a star; ? = inconclusive; nt = not tested or not shown; [ ] = another dose, or the depositor's remark. Unless noted, the call rests on the fitted dose curve; in most records, active means well fitted curve in the direction sought with a large enough effect; inconclusive means small, poorly fitted or top-dose-only effect, or another doubt; inactive means no such curve, though single readings can be large; an effect the other way counts as inactive or inconclusive. Unless noted, on the % scale 0 is the no-effect control and ±100 the full control effect.
SMILES,HT1080 IDH1KD tx,TDP1 cell CPT,HT1080NT lethal,IL1B secr inh,TDP1 cell noCPT
Cc1c2ccccc2cc[n+]1C,nt,-6.2%,nt,nt,-15.9%
CCOc1cc(/C=C/C(=O)c2ccc(OC)c(CN3CCOCC3)c2)cc(Br)c1O,23.1µM*,?,?,-96.1*,?
COc1ccc(N2CCN(C(=O)c3ccc(N(C)S(=O)(=O)c4ccc(C)cc4)cc3)CC2)cc1,-15.7%,16.4µM*,-26.6%,0.0,16.4µM*
CCN(Cc1nc2cc(Cl)ccc2c(=O)[nH]1)C(=O)c1cc(C2CC2)nn1-c1ccccc1,3.5%,5.17µM*,-2.1%,17.5,2.91µM*
C=CCn1c(=O)c(C(=O)NCc2ccc(Cl)cc2)c(O)c2ccccc21,-7.0%,?,-2.2%,48.5,23.1µM*
COC(=O)Cc1ccc(OC2(C)CCN(Cc3ccccc3)C2)cc1 (stereo unspecified),22.1%,-20.6%,?,0.0,-18.5%
COc1ccc(OC)c2c(=S)c3ccccc3[nH]c12,nt,23.7µM*,nt,nt,?
COc1ccc(N2CCN(C(=O)Nc3ccccc3C)CC2)cc1,15.3%,-7.1%,10.1%,0.0,3.7%
CC(C)(C)c1cc(NC(=O)CCl)n(-c2ccccc2)n1,?,?,?,-93.2*,20.6µM*
CSc1ccc(S(=O)(=O)NCC(=O)OC(C)C(=O)NCc2ccccc2)cc1[N+](=O)[O-] (stereo unspecified),-2.5%,5.4%,-4.7%,13.2,-12.8%
CCC1CCCCN1S(=O)(=O)c1ccccc1[N+](=O)[O-] (stereo unspecified),-21.0%,20.6µM*,-19.7%,2.0,23.1µM*
NNc1nc(-c2ccccc2)cc(-c2ccccc2O)n1,12.6µM*,?,?,-8.8,?
Cc1cc(C)nc(N/N=C/C(Cl)=C/c2ccccc2)n1,?,?,-3.5%,-50.8*,-22.8%
COc1cc(S(=O)(=O)Nc2cccc(C)c2)ccc1NC(=O)c1cccnc1,-8.3%,?,-2.1%,0.0,14.6µM*
Cn1c(=O)c2c(nc(N3CCCCCC3)n2CC(=O)c2ccccc2)n(C)c1=O,2.4%,-23.5%,5.6%,23.1,?
O=C(NCc1ccc(F)cc1)c1cc(C2CCCN(C(=O)CCCc3ccccc3)C2)on1 (stereo unspecified),0.2%,23.1µM*,2.1%,?,?
O=C(c1coc(=O)c(Br)c1)N1CCC(C(O)(c2ccccc2)c2ccccc2)CC1,-12.8%,0.651µM*,-14.5%,-16.6,1.84µM*
CCN(CC)CCOC(=O)c1ccc(N/C=C(/C#N)c2nc(-c3ccc(OC)c(OC)c3)cs2)cc1,-20.1%,-105.7%,23.1µM*,-25.1,4.61µM*
CCC(=O)N1c2ccc(S(=O)(=O)NCCc3ccc(OC)c(OC)c3)cc2CC1C (stereo unspecified),-0.6%,?,8.0%,-6.3,?
CCn1c(SCC(=O)N2CCN(C)CC2)nc2c1c(=O)n(C)c(=O)n2C,3.1%,-11.9%,19.9%,-6.2,-10.4%
Cc1ccc(O)c(NC(=O)c2ccc(Br)c(S(=O)(=O)N3CCCCC3)c2)c1,nt,9.2µM*,nt,nt,5.17µM*
CCN1CCC(N(Cc2cccc(OC)c2)C(=O)Nc2cccc(C)c2C)CC1,nt,?,nt,nt,23.1µM*
C[C@@H]1CN([C@H](C)CO)C(=O)CCCn2nncc2CO[C@H]1CN(C)C(=O)NC1CCCCC1,10.2%,4.7%,?,27.9,-16.6%
Cc1cc(/C=C2\SC(=S)NC2=O)c(C)n1-c1ccc(O)cc1,?,-28.2%,?,0.0,6.4%
CCOC(=O)C(C)(C)N(Cc1cccc(C)c1)S(=O)(=O)c1ccc(Cl)c([N+](=O)[O-])c1,?,23.1µM*,-10.5%,?,14.6µM*
COC(=O)/C=C1/SC(=Nc2ccc(Cl)c(Cl)c2)NC1=O,4.9%,2.0%,9.9%,-7.6,-28.9%
c1ccc2sc(SCSc3nc4ccccc4s3)nc2c1,-23.5%,?,-0.6%,21.5,?
CS(=O)(=O)c1ccc(Nc2nc(C(N)Cc3ccc(F)cc3)cs2)cc1 (stereo unspecified),-28.5%,16.4µM*,-29.9%,-27.7,20.6µM*
Cc1ccc(-n2nc3c(c2NC(=O)c2c(-c4ccccc4Cl)noc2C)CSC3)cc1,?,25.9µM*,?,19.8,?

# Screens as filed in PubChem.
